24 molecules from PubChem BioAssay (NCI) can be followed below.

The structures appear in SMILES notation. Where “and” joins values, the source holds several entries; their conditions need not be identical. Identical values can stand only once. The panel holds about 83,000 compounds, 20% with a hit somewhere; the sample as a whole holds those more often.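 96-well plates, one dose, 48 hours. Percent growth reported; active if below 10.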 Calls of active or inactive are those of the source.

This assay has as its system SK-MEL-5 melanoma. The experiment in a line: NCI-60 one-dose screen, 48 h (100 = growth as untreated, 0 = no growth, -100 = all killed). The conditions noted are these: 10 µM.
With `O=C1C=Cc2ccccc2C1=O`, the growth was 31.3% (inactive).

On to `COC1CC2C=C(C)/C=C/C=C/C(=O)NC(c3ccccc3)C/C=C/CCC(O)CC(=O)C2=C1O` (centres undefined), for which the growth was -97.2% (active).

In the case of `Cc1ccc(NC(=O)CBr)cc1`, the growth was 96.4% (inactive).

Regarding `Cc1ccc(C(=O)C2C(c3ccccc3)N2C2CCCCC2)cc1` (centres undefined), the growth is 88.1% (inactive) and 99% (inactive).

`O=C(CBr)Nc1ccc(Cl)cc1`: the growth was 78.3% (inactive).

In the case of `CC(C)c1cc([N+](=O)[O-])cc([N+](=O)[O-])c1O`, the growth was 98.4% (inactive).

Consider `COc1ccccc1/C=C/[N+](=O)[O-]`, for which the growth is 83.4% (inactive).

For the molecule `O=C(CCl)Nc1ccc(Cl)cc1`, the growth is 30.3% (inactive).

`Cc1cc(C)c(C[N+](C)(C)C)c(C)c1C`: the growth is 5.57% (active).

As to `C[C@]12CC[C@H]3[C@@H](CCC4=CC(=O)CC[C@@H]43)[C@@H]1CC[C@@H]2OC(=O)N(CCCl)N=O`, the growth is 51.3% (inactive).

With `NNc1ccccc1`, the growth is 87.9% (inactive).

In the case of `COc1ccc(/C=C(\C)[N+](=O)[O-])cc1OC`, the growth is 54.6% (inactive).

On to `C[CH2][Hg][S]c1ccccc1C(=O)O`, for which the growth was -68.3% (active).

For `O=S(=O)(F)c1ccc(Cl)cc1`, the growth was 108% (inactive).

As to `O=[N+]([O-])/C=C/c1ccc(Cl)cc1[N+](=O)[O-]`, the growth was 81.4% (inactive).

`COc1cc([N+](=O)[O-])c2ncccc2c1[N+](=O)[O-]`: the growth is 95.6% (inactive).

For `Oc1c(I)cc(I)cc1I`, the growth was 98.1% (inactive).

For `O=[N+]([O-])/C=C\c1ccc2c(c1)OCO2`, the growth is 94.3% (inactive).

With `O=[N+]([O-])c1ccc(Br)c([N+](=O)[O-])c1`, the growth was 95.8% (inactive).

On to `O=[N+]([O-])c1ccc(N(CCO)CCO)c2c1no[n+]2[O-]`, for which the growth is -73.9% (active).

Take `COc1cc(/C=C/[N+](=O)[O-])cc(Br)c1OC`: the growth was 24.5% (inactive).

Turning to `COc1cc(/C=C\[N+](=O)[O-])ccc1O`, the growth is 77% (inactive) and 79.3% (inactive).

Take `Cc1cc(C(C)(C)c2ccc(O)c(C)c2)ccc1O`: the growth was 88% (inactive).

In the case of `COC12c3c(C)cc(O)c4c(=O)occ(c34)C(=O)C1C13COC(=O)c4c(O)cc(C)c(c41)C(=O)C2C3OC(C)=O` (centres undefined), the growth was 111% (inactive).
